The nature of test [1]: small molecules captured by biotinylated probe aFSTL3 – biochemical, small-molecule microarray, fluorescence 635/667, stem cell growth factor project, primary screen (AID 1064).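 Further: measures binding of the biotinylated anti-FSTL3 antibody to printed compounds.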 To be noted: higher = more signal.
Test [2] in a line: binders from COS7 lysate, DM2A8 probe, primary screen, torsin A project, cell lysate, small-molecule microarray, fluorescence 635/667 (AID 1065). To be noted: higher = more signal, COS7 lysate expressing mutant human TOR1A.
The nature of test [3]: small molecules captured by biotinylated probe aFGF2 – biochemical, small-molecule microarray, fluorescence 635/667, stem cell growth factor project, primary screen (AID 1067).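 Further: measures binding of biotinylated aFGF2 protein to printed compounds on slides; z-score merges feature fluorescence and signal-to-noise across triplicate slides.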 To be noted: higher = more signal.
Test [4] is described as follows: small molecules captured by biotinylated probe aFGF10 – biochemical, small-molecule microarray, fluorescence 635/667, stem cell growth factor project, primary screen (AID 1071).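 Further: score merges 667 nm spot intensity and signal to noise from triplicate slides.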 To be noted: higher = more signal.
In test [5] the target is Neurogenic locus notch homolog protein 2 (Homo sapiens) (UniProt Q04721). Description: small molecules binding Notch2 protein – biochemical, small-molecule microarray, 635 nm fluorescence, stem cell growth factors, primary screen (AID 1073). To be noted: higher = more signal.
Test [6] deals with Pro-neuregulin-1, membrane-bound isoform (Homo sapiens) (UniProt Q02297). Description: small molecules binding neuregulin-1 protein – biochemical, small-molecule microarray, fluorescence 635/667, psychiatric disease protein project, primary screen (AID 1075).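 Further: score combines 667 nm spot fluorescence with signal to noise.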 To be noted: NRG1 binding, 635 nm fluorescence, higher = more signal.
Sequence of Pro-neuregulin-1, membrane-bound isoform (Homo sapiens) (Q02297 whole entry, looked up, the tested form may be a part, canonical isoform): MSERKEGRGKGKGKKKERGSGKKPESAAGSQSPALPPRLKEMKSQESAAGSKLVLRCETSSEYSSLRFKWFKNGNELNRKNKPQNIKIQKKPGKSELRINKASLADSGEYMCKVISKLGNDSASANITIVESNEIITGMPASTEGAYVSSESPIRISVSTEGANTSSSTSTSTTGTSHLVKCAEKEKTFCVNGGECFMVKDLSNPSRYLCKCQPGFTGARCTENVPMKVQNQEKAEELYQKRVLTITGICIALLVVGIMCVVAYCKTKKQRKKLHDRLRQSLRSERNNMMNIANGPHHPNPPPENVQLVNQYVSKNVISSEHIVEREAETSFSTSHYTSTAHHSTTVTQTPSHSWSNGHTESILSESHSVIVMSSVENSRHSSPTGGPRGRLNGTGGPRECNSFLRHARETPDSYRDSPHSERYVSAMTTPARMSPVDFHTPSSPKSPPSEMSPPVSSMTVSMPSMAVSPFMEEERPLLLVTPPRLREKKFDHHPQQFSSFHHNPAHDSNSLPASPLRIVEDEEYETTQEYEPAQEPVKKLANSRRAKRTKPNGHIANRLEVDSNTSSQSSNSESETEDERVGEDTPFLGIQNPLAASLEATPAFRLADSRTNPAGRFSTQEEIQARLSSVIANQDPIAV
Test [7] deals with Neuregulin-1 EGF-like domain. The test is described as follows: small molecules binding NRG1 EGF domain – biochemical, small-molecule microarray, 635 nm fluorescence, primary screen (AID 1081).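 Further: binding of the protein to compounds printed on small-molecule microarray slides.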 To be noted: higher = more signal.
The nature of test [8]: FRG1 expression reporter modulators in myotubes – cell-based, C2C12 myotubes, firefly/Renilla luciferase, luminescence, FRG1 inhibition for FSHD, primary screen (AID 1084). To be noted: FRG1 promoter luciferase, higher = more signal, called active from +8 up or from −8 down.
Test [9] is described as follows: small molecules captured by biotinylated probe aFST – biochemical, small-molecule microarray, fluorescence 635/667, stem cell growth factor project, primary screen (AID 1086).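 Further: score merges 667 nm fluorescence with signal-to-noise of each printed compound spot.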 To be noted: higher = more signal.
The nature of test [10]: binders of probe aHhip on microarray, primary screen, stem cell growth factor project, biochemical, small-molecule microarray, fluorescence 635/667 (AID 1087).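 Further: score merges spot fluorescence at 667nm with spot signal to noise ratio.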 To be noted: higher = more signal.
Test [11] has as its system PRMT1 (protein arginine N-methyltransferase 1). The test is described as follows: small molecules binding arginine methyltransferase PRMT1 – biochemical, small-molecule microarray, 635 nm fluorescence, primary screen (AID 1088).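 Further: binding of Prmt1 protein to compounds spotted on small-molecule microarray slides.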 To be noted: higher = more signal.
Test [12] can be described thus: growth effects on S. cerevisiae YJM789 – YJM789 clinical isolate, OD600, 24 h, basal, primary screen (AID 1089).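 Further: growth of clinical yeast isolate S. cerevisiae YJM 789 seeded 1000 cells per well; test concentration not given here.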 To be noted: higher = more signal, called active from +8 up or from −8 down.
Test [13] in a line: S. pombe growth modifiers, basal conditions – strain 972, OD600, 24 h, no modulator, primary screen (AID 1090).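 Further: basal condition with compound alone and no growth modifier present; test concentration not given here.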 To be noted: S. pombe 972 growth, higher = more signal, called active from +8 up or from −8 down.
Test [14] can be described thus: budding yeast growth modifiers under rapamycin – strain BY4716, OD600, 96 h, primary screen (AID 1091). Further: test concentration not given here. To be noted: S. cerevisiae BY4716 + rapamycin, higher = more signal, called active from +8 up or from −8 down.
Test [15] deals with Torsin-1A-interacting protein 2 (Homo sapiens) (UniProt Q8NFQ8). The test is described as follows: small molecules binding lysate-expressed LULL1 – cell lysate, human LULL1 lysate, 635/667 nm fluorescence, primary screen (AID 1092).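 Further: probe is lysate of COS7 cells overexpressing human LULL1; score merges per-feature 667 nm fluorescence with signal-to-noise.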 To be noted: small-molecule microarray, hLULL1 lysate binding, 635 nm fluorescence; higher = more signal.
Sequence of Torsin-1A-interacting protein 2 (Homo sapiens) (Q8NFQ8 whole entry, looked up): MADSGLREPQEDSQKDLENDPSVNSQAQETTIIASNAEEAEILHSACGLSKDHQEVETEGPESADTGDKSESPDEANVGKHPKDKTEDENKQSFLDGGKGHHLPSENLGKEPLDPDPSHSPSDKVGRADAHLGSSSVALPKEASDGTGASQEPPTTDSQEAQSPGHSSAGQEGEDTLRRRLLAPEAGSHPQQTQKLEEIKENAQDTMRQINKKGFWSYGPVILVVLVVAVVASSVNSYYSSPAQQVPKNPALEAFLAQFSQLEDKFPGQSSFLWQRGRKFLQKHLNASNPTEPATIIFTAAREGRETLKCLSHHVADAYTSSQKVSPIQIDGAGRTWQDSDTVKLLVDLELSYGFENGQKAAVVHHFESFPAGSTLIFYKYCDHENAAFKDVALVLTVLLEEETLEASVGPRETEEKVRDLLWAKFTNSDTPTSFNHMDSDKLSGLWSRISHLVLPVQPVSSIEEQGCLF
Test [16] in a line: optical density change of DRC41 E. coli – strain DRC41, OD650, 24 h, E. coli filamentation project, primary screen (AID 1093).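 Further: MC1000 strain lacking acrAB efflux and sulA so SOS filamentation is blocked; test concentration not given here.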 To be noted: E. coli DRC41 growth, higher = more signal, called active from +8 up or from −8 down.
Test [17] can be described thus: probe aLefty2 binding to arrayed compounds – biochemical, biotinylated probe, 635/667 nm fluorescence, primary screen (AID 1094).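 Further: score merges spot fluorescence near 667 nm with spot signal-to-noise ratio.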 To be noted: small-molecule microarray, higher = more signal.
Test [18] concerns Noggin (protein binding on small-molecule microarray). The test is described as follows: small molecules binding Noggin protein – biochemical, 635/667 nm fluorescence, primary screen (AID 1095).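 Further: score merges 667 nm feature fluorescence with signal to noise over triplicate slides.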 To be noted: 635 nm fluorescence, higher = more signal.
For test [19], the target named is Neurogenic locus notch homolog protein 3 (Homo sapiens) (UniProt Q9UM47). The test is described as follows: small molecules binding NOTCH3 protein – biochemical, 635/667 nm fluorescence, primary screen (AID 1096). To be noted: small-molecule microarray, 635 nm fluorescence, higher = more signal.
Sequence of Neurogenic locus notch homolog protein 3 (Homo sapiens) (Q9UM47 whole entry, looked up): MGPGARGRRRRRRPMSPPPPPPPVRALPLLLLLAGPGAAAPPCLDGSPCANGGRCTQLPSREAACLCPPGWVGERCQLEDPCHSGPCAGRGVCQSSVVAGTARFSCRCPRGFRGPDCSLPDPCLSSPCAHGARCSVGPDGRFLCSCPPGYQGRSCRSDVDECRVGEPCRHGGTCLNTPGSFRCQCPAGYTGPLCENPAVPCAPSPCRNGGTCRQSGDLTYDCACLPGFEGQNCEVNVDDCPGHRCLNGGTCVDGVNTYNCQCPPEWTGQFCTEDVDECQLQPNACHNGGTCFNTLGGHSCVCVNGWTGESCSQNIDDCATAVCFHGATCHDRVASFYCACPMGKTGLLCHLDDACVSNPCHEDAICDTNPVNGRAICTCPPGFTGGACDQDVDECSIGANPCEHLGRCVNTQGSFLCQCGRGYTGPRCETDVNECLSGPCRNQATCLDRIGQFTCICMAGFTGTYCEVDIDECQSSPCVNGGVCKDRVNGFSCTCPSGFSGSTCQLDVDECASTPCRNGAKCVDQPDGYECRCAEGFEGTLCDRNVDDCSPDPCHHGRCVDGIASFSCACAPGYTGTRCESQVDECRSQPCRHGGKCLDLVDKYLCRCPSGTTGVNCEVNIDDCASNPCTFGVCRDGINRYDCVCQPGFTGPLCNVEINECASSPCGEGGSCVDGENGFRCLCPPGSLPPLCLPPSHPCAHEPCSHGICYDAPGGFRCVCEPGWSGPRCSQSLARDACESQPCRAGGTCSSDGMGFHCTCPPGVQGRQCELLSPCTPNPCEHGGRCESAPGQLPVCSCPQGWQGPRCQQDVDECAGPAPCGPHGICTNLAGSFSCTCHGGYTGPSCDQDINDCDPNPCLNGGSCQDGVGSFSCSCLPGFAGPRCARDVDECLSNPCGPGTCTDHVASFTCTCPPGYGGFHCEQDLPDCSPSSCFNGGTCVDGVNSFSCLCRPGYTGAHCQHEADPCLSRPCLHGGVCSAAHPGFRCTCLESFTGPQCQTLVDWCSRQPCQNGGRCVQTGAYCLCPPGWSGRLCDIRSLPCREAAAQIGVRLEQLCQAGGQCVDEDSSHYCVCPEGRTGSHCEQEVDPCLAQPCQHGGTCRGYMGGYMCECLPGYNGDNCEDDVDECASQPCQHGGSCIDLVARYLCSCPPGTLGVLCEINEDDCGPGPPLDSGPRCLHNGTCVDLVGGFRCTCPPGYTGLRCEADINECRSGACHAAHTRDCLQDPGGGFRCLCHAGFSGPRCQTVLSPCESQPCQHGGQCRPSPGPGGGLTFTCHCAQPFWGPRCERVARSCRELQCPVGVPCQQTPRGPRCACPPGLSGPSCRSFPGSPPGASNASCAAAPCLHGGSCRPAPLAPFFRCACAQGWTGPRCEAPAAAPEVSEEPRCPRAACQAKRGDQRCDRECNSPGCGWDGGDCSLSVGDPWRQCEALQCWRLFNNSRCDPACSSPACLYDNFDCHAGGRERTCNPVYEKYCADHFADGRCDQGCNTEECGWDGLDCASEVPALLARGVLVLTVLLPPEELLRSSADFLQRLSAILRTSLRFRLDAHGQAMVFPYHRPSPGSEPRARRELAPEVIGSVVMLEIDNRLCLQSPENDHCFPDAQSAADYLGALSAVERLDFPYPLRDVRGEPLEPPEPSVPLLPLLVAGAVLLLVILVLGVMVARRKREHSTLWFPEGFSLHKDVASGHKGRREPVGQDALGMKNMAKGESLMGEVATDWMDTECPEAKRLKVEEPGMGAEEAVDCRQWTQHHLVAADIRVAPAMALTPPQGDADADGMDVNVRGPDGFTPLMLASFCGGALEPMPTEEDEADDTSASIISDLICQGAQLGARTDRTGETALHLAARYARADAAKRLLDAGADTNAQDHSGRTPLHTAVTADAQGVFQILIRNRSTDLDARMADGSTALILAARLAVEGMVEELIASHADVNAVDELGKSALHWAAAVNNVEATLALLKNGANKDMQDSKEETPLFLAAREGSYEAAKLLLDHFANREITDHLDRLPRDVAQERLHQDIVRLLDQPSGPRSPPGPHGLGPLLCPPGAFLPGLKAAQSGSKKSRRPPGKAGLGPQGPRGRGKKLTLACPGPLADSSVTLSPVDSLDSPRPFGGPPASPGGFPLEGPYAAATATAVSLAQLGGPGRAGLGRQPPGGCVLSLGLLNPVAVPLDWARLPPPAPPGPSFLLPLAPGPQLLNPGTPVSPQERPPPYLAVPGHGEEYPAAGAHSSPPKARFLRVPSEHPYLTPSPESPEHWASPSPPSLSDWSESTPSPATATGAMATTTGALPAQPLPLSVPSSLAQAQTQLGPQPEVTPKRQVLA
The nature of test [20]: probe aEGFR binding to arrayed compounds – biochemical, biotinylated probe, 635/667 nm fluorescence, primary screen (AID 1097).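 Further: probe is a biotinylated anti-EGFR antibody binding compounds printed on slides; score combines fluorescence near 667 nm and signal to noise of each spot.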 To be noted: small-molecule microarray, higher = more signal.

SMILES strings stand for the structures. Calls of active or inactive are those of the source.

Regarding `NCCCCCNC(=O)[C@@H]1C[C@@H]2C(=O)NCC(=O)N2[C@@H]1c1cccc(OCCO)c1`, the composite z-score in [1] was -0.144; in test [2] it was 0.45; in [3], 0.108; in [4] it was 0.773; in test [5] it was 0.756; in test [6] it was 0.889. Moreover, the composite z-score was 1.34 in test [7]; 0.417 in test [9]; 0.151 in test [10]; 1.44 in test [11]; 1.32 in test [15]; 0.086 in [17]. Further, the composite z-score in [18] is 1.35; in test [19], 0.712; in test [20], -0.0158. Besides, the z-score in [8] is 0.0981 (inactive); in test [12] it was -0.0012 (inactive); in [13], -0.926 (inactive); in [14], 0.267 (inactive); in test [16], 2.01 (inactive).

As for `CN(C)C(=O)[C@@]1(Cc2ccccc2CN=[N+]=[N-])N=C(c2ccc(OCCCO)cc2)O[C@H]1c1ccccc1CN=[N+]=[N-]`, the composite z-score in [1] was 0.262; in test [2], -0.159; in test [3], 0.222; in test [4], 0.776; in test [5], 1.52; in test [6], 1.64. For the same compound, the composite z-score was 1.29 in [7]; 0.457 in test [9]; -0.388 in [10]; 0.88 in test [11]; 2.6 in test [15]; 0.514 in test [17]. Moreover, the results for the composite z-score in [18], in test [19] and in test [20] were -0.586, 0.456 and 0.424, respectively. In addition, the z-score is -4.01 (inactive) in test [8]; 0.733 (inactive) in test [12]; 1.19 (inactive) in test [13]; 15.6 (active) in test [14]; 0.0474 (inactive) in test [16].

Take `N#Cc1ccc(C(O)C2C=CC3C(=O)N(c4ccccc4)C(=O)C3N2Nc2ccccc2)cc1` (stereo not given): the composite z-score in test [1] was 0.396; in test [2], 0.0518; in test [3] it was 0.129; in test [4] it was 0.77; in test [5], 1.32; in [6], 1.19. Also, the composite z-score is 1.08 in test [7]; 0.833 in [9]; -0.069 in [10]; 0.0016 in test [11]; 2.62 in test [15]; 0.443 in test [17]. The composite z-score was -0.383 in [18], 0.744 in [19] and 0.104 in [20]. The z-score in test [8] was -0.627 (inactive); in test [12], 0.953 (inactive); in test [13] it was -0.145 (inactive); in [14], -0.248 (inactive); in [16] it was 0.445 (inactive).

In the case of `CCOC(=O)C[C@H]1[C@H](OC(=O)c2ccccc2-c2ccccc2)[C@@H](NC(=O)c2ccc(-c3ccccc3)cc2)c2cc(OCCCO)ccc2N1C(=O)c1ccc2ccccc2n1`, the composite z-score in test [1] is -0.405; in test [2], 0.286; in test [3], -0.127; in test [4], 0.754; in test [5] it was 0.75; in [6] it was 0.789. The composite z-score was 0.849 in test [7]; 0.211 in test [9]; -0.145 in test [10]; 1.02 in [11]; 1.11 in [15]; 0.0332 in test [17]. Further, the composite z-score in test [18] was 0.427; in test [19], 0.592; in test [20] it was 0.2. Also, the z-score in test [8] is 0.835 (inactive); in [12], 0.214 (inactive); in test [13] it was 0.632 (inactive); in [14] it was 0.723 (inactive); in test [16], -0.75 (inactive).

For the compound `COC(=O)[C@@]1(Cc2ccccc2)[C@H]2c3cc(C(=O)N(C)C)n(CCc4ccc(O)c(OC)c4)c3C[C@H]2CN1C(=O)c1ccccc1`, the composite z-score stood at 0.514 in test [1]; 0.283 in test [2]; 0.356 in [3]; 0.557 in test [4]; 0.749 in test [5]; 0.258 in [6]. The composite z-score is 0.781 in [7]; 1.34 in test [9]; 2.09 in [10]; -0.26 in test [11]; 0.47 in test [15]; 0.425 in test [17]. Moreover, the composite z-score amounted to 0.374 in test [18], 0.489 in test [19] and 0.992 in test [20]. Further, the z-score is 0.96 (inactive) in test [8]; 0.031 (inactive) in [12]; -0.0531 (inactive) in test [13]; 0.409 (inactive) in test [14]; -0.452 (inactive) in [16].

These data come from PubChem BioAssay.
